Molecules are shown by their SMILES. About 83,000 compounds went through this panel and 20% of them were active in at least one assay; those are over-represented in the sample as a whole.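 In brief: 96-well plates, 48 h treatment, single concentration, percent growth endpoint.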 Values without a mark were called inactive. Activity calls are given as the source filed them. How the source made its calls: active means growth percent below 10; inactive means the rest.

Consider 18 compounds from PubChem BioAssay (NCI).

Test systems include T-47D breast; BT-549 breast; MDA-MB-435 melanoma; SW-620 colon; MCF7 breast; HCT-116 colon; HCC-2998 colon; KM12 colon.
Assay in all cases: NCI-60 one-dose screen, 48 h (100 = growth as untreated, 0 = no growth, -100 = all killed)
Holding throughout (conditions): 10 µM unless noted

Turning to `COc1cc(-c2nc3sccn3c2-c2ccnc(NCCNS(=O)(=O)c3ccc(Cl)cc3)n2)ccc1F`, the growth in the test with T-47D breast was 1.61% (active); with BT-549 breast, 30.9%; in the test with MDA-MB-435 melanoma, 9.48% (active); with SW-620 colon, 50.6%; with MCF7 breast, 17.7%; with HCT-116 colon it was 20.9%. For the same compound, in the test with HCC-2998 colon, the growth is 66.5%.

As to `C/C(=N\O)[C@@H]1CC[C@]2(CO)CC[C@]3(C)[C@H](CC[C@@H]4[C@@]5(C)CCCNC(C)(C)[C@@H]5CC[C@]43C)[C@@H]12`, the growth was 72.5% in the test on T-47D breast; 90.5% in the test on BT-549 breast; 79.5% with MDA-MB-435 melanoma; 88.5% in the test with SW-620 colon; 50.9% with MCF7 breast; 76.5% in the test on HCT-116 colon. Besides, the growth with HCC-2998 colon is 103%.

Regarding `CC1CCN(C(=S)SCC(=O)NC(=O)c2ccccc2)CC1`, the growth in the test on T-47D breast is 84.7%; in the test on BT-549 breast it was 106%; in the test with MDA-MB-435 melanoma, 106%; in the test with SW-620 colon, 105%; with MCF7 breast, 95.7%; with HCT-116 colon, 109%. In addition, the growth is 115% with HCC-2998 colon and 97% in the test on KM12 colon.

Turning to `COc1ccc(/C=C2\CN(C(=O)C(Cl)Cl)C/C(=C\c3ccc(OC)cc3)C2=O)cc1`, the growth was 2.86% (active) with T-47D breast; -19.3% (active) with BT-549 breast; -37.4% (active) in the test on MDA-MB-435 melanoma; -41.5% (active) in the test with SW-620 colon; -28.5% (active) with MCF7 breast; -70.2% (active) with HCT-116 colon. The growth with HCC-2998 colon was -77% (active).

Take `Cc1[nH]c(C2CC(c3ccc(C(F)(F)F)c(F)c3)=NN2c2ccccc2)c(C)c1C(=O)NCC(F)(F)F` (stereo not drawn): the growth with T-47D breast is 65.9%; in the test with BT-549 breast, 103%; with MDA-MB-435 melanoma, 98.1%; with SW-620 colon it was 99.1%; in the test on MCF7 breast, 56.5%; with HCT-116 colon it was 82.4%.

Regarding `CN1CCN(c2ccc(NC(=O)c3cncnc3Nc3ccc(OCc4cccc(F)c4)c(Cl)c3)cc2)CC1`, the growth in the test with T-47D breast was 72.9%; with BT-549 breast it was 102%; in the test with MDA-MB-435 melanoma, -72.3% (active); in the test on SW-620 colon, -30.5% (active); in the test on MCF7 breast, 13.4%; in the test on HCT-116 colon, 17.4%. Further, the growth with HCC-2998 colon is 71.5%.

With `CN(C)CCCNC(=O)c1cncnc1Nc1ccc(OCc2cccc(F)c2)c(Cl)c1`, the growth was -17% (active) with T-47D breast; 53.6% in the test with BT-549 breast; -88.6% (active) with MDA-MB-435 melanoma; -67.7% (active) in the test on SW-620 colon; -44% (active) in the test on MCF7 breast; -82% (active) in the test on HCT-116 colon. Besides, in the test on HCC-2998 colon, the growth is 6.05% (active).

Turning to `O=C(CCl)NNc1nccc(Nc2ccc(S(=O)(=O)Nc3ccncc3)cc2)n1`, the growth in the test on T-47D breast is 15.9%; with BT-549 breast it was 25.6%; with MDA-MB-435 melanoma, 41.3%; in the test with SW-620 colon, 28.5%; in the test with MCF7 breast it was 22.3%; in the test with HCT-116 colon, 10.7%.

As to `C=C1C(=O)O[C@H]2[C@H]1CC/C(Cn1cc(CCC)nn1)=C\CC[C@@]1(C)O[C@@H]21`, the growth in the test with T-47D breast is -40.1% (active); with BT-549 breast, 40.4%; in the test on MDA-MB-435 melanoma it was 36.2%; with SW-620 colon it was -0.143% (active); in the test with MCF7 breast, 11.1%; in the test with HCT-116 colon, -55.7% (active). Also, the growth is 73.6% in the test on HCC-2998 colon and 81.1% in the test on KM12 colon.

For `Cc1nc2c(=O)nc3s/c(=C\c4ccco4)c(=O)n3c2nc1C`, the growth was 94.3% with T-47D breast; 110% in the test with BT-549 breast; 94.1% with MDA-MB-435 melanoma; 111% with SW-620 colon; 96.4% in the test on MCF7 breast; 101% in the test with HCT-116 colon. Further, the growth in the test with HCC-2998 colon is 97.2%.

In the case of `COc1ccc(/C=C(/C(=O)n2cnnn2)c2cc(OC)c(OC)c(OC)c2)cc1`, the growth in the test with T-47D breast was 43.1%; in the test with BT-549 breast, 38.2%; in the test with MDA-MB-435 melanoma it was -50.3% (active); in the test on SW-620 colon, 21.2%; in the test on MCF7 breast, 16.2%; in the test with HCT-116 colon, 13.7%. Also, the growth in the test on HCC-2998 colon was 28.2%.

Regarding `Cc1cn(-c2cc(NC(=O)c3cncc(C#Cc4c(N)ncc5ccc(F)cc45)c3)cc(C(F)(F)F)c2)cn1`, the growth was 65.8% with T-47D breast; 86.4% in the test on BT-549 breast; 36.6% in the test on MDA-MB-435 melanoma; 33.3% in the test with SW-620 colon; 31.5% in the test on MCF7 breast; 19.4% with HCT-116 colon. In addition, the growth with HCC-2998 colon was 77.4%; in the test on KM12 colon, 14.1%.

Consider `COC(=O)c1cc(Br)ccc1O`, for which the growth is 119% in the test on T-47D breast; 103% in the test with BT-549 breast; 116% in the test with MDA-MB-435 melanoma; 114% in the test with SW-620 colon; 99.2% with MCF7 breast; 108% in the test on HCT-116 colon. Further, the growth in the test on HCC-2998 colon is 110%.

Consider `CCN(CC)CCN1C(=O)c2c(c(C)c3c(oc4ccc(OC)cc43)c2C)C1=O`, for which the growth in the test on T-47D breast was 110%; in the test with BT-549 breast, 116%; in the test on MDA-MB-435 melanoma it was 104%; with SW-620 colon, 92.2%; in the test on MCF7 breast, 94.8%; in the test on HCT-116 colon it was 83.7%. Moreover, the growth with HCC-2998 colon is 100%.

In the case of `CC(=O)OC(c1ccccc1)C1CCOC1=O` (stereo not drawn), the growth was 106% in the test with T-47D breast; 120% with BT-549 breast; 96.3% in the test on MDA-MB-435 melanoma; 102% in the test with SW-620 colon; 102% in the test with MCF7 breast; 101% in the test with HCT-116 colon. Besides, the growth in the test on HCC-2998 colon is 97.2%.

`O=C(Nc1ncc(Cc2cc(C(F)(F)F)ccc2Cl)s1)c1cccs1`: the growth with T-47D breast was 31.9%; in the test with BT-549 breast, 46.9%; in the test on MDA-MB-435 melanoma, 1.23% (active); in the test on SW-620 colon, 47%; in the test with MCF7 breast, 30%; in the test on HCT-116 colon, 39.9%. Moreover, the growth in the test with HCC-2998 colon was 64.5%.

For `Cc1ccc(/C=C/C(=O)Nc2ncc(Cc3ccc(F)cc3)s2)o1`, the growth is 58.5% in the test with T-47D breast; 68.9% in the test with BT-549 breast; -25.9% (active) in the test on MDA-MB-435 melanoma; 24.6% with SW-620 colon; 14% in the test on MCF7 breast; 33.5% with HCT-116 colon. Further, the figures for the growth in the test on HCC-2998 colon and in the test with KM12 colon were 48.8% and 21%, respectively.

In the case of `C=C(C)[C@@H]1CC[C@]2(C(=O)N3CCN(C)CC3)CC[C@]3(C)[C@H](CC[C@@H]4[C@@]5(C)CC[C@H](OC(=O)c6ccccc6C(=O)O)C(C)(C)[C@@H]5CC[C@]43C)[C@@H]12`, the growth with T-47D breast was 102%; with BT-549 breast, 111%; in the test on MDA-MB-435 melanoma, 99.3%; in the test on SW-620 colon, 101%; in the test with MCF7 breast it was 96.4%; in the test on HCT-116 colon it was 90.8%. Also, the growth with HCC-2998 colon is 106%.
